Results reported in PubChem BioAssay (Tox21).
Values without a mark were called inactive. Records with an inconclusive call do not appear. Entries that show only a call come without a potency. The source made the active and inactive calls. Unless noted, calls come from the whole dose curve.

Tests used:
[1] = Nuclear factor erythroid 2-related factor 2/antioxidant responsive element (Nrf2/ARE) small molecule agonists: qHTS cell viability counter screen in human keratinocytes (AID 1919968; active = well fitted curve in the direction sought with a large enough effect in the repeat runs; an effect the other way counts as inactive or inconclusive; note: nearly all actives have a fitted effect of over 55% in size; note: potency is the fitted concentration of half-maximal effect)
How it was run: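 After a 5 h attachment period, ARE-reporter keratinocytes were dosed with compounds in DMSO and then cultured 23 h at 37 C. Cell viability came from CellTiter-Fluor signal read after a further 1 h.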

[2] = Nuclear factor erythroid 2-related factor 2/antioxidant responsive element (Nrf2/ARE) small molecule agonists: luciferase reporter gene qHTS assay in human keratinocytes (AID 1919969); note: nearly all actives have a fitted effect of over 35% in size; note: potency is the fitted concentration of half-maximal effect
[3] = molecular target: Gonadotropin-releasing hormone receptor (Homo sapiens) (UniProt P30968); test: Human gonadotropin-releasing hormone receptor (GnRHR) small molecule agonists, calcium flux assay in GnRHR-HEK293 cells (AID 1920063); note: nearly all actives have a fitted effect of over 35% in size
Sequence of Gonadotropin-releasing hormone receptor (Homo sapiens) (P30968 whole entry, looked up): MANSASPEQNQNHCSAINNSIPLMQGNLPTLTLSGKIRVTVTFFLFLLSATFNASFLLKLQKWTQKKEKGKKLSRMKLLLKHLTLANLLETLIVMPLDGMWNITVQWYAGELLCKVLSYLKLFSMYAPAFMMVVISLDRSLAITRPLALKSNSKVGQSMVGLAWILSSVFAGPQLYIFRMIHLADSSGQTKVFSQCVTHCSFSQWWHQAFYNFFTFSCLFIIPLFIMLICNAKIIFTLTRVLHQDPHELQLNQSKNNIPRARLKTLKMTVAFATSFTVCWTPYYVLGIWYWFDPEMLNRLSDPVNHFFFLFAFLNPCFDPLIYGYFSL
How it was run: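 We seeded human GnRHR-expressing HEK293 cells for 18 hours, loaded them with calcium dye for an hour at 37 C, added test compounds, and recorded fluorescence intensity kinetically for three minutes.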

[4] = molecular target: KiSS-1 receptor (Homo sapiens) (UniProt Q969F8); test: Human kisspeptin (KISS1R) small molecule agonists, calcium flux assay in KISS1R-HEK293 cells (AID 1920064; active = well fitted curve in the direction sought with a large enough effect in the repeat runs; an effect the other way counts as inactive or inconclusive)
Sequence of KiSS-1 receptor (Homo sapiens) (Q969F8 whole entry, looked up): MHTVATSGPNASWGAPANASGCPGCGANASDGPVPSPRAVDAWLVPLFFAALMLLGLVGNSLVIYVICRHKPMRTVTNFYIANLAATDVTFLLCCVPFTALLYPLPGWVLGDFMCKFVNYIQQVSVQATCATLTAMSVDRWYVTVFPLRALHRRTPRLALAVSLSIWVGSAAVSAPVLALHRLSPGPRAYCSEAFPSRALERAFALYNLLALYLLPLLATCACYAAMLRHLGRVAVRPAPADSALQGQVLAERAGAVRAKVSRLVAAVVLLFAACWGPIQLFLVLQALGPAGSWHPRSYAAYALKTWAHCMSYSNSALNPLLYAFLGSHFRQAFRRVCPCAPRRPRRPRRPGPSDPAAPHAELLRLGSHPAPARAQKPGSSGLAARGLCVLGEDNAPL
How it was run: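 Kinetic calcium assay, 1 s sampling over 3 min at Ex/Em 480/540, in HEK293 cells engineered with human KISS1R; compounds delivered in DMSO after 1 h dye loading.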

[5] = G protein-coupled receptor (GPCR) small molecule agonists, calcium flux assay: HEK293 wild type cell line counter screen (AID 1920065)
How it was run: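 Calcium-sensitive dye, loaded 1 h at 37 C into cells cultured 18 h, reports compound-evoked calcium release as fluorescence (Ex/Em 480/540), measured over 3 min. Agonist mode; 15-point titrations, triplicate.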

[6] = p53 small molecule agonists, cell-based qHTS assay with human liver microsomes (AID 1963577);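 note: p53 response element beta-lactamase reporter cells with liver microsomes plus NADPH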
How it was run: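 16 h, 37 C exposure of p53RE-bla cells to compounds with human liver microsomes and NADPH (0.5 mg/mL final each); detection via LiveBLAzer mixture, 2 h dark at room temperature.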

[7] = p53 small molecule agonists, cell-based qHTS assay with rat liver microsomes (AID 1963578)
How it was run: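 With rat liver microsomes and NADPH present (0.5 mg/mL final each), p53RE-bla cells are treated with compound for 16 h at 37 C. LiveBLAzer detection mixture is then applied for 2 h at room temperature in the dark.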

[8] = p53 small molecule agonists, cell-based qHTS assay with human liver microsomes: qHTS cell viability counter screen (AID 1963579); note: nearly all actives have a fitted effect of over 45% in size
How it was run: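 In this multiplexed counter screen, the reporter plates were subsequently treated with CellTiter-Glo so that cell viability, reflected by luminescence, could be recorded for p53RE-bla cells dosed 16 h with compounds under microsomal activation (HLM and NADPH).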

[9] = p53 small molecule agonists, cell-based qHTS assay with rat liver microsomes: qHTS cell viability counter screen (AID 1963580); note: nearly all actives have a fitted effect of over 45% in size
How it was run: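 Viability is assessed in parallel with the p53 reporter read: HCT-116 p53RE-bla cells receive compounds plus rat microsomes and NADPH (0.5 mg/mL final apiece), incubate 16 h at 37 C, and then CellTiter-Glo luminescence is recorded.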

[10] = p53 small molecule agonists, cell-based qHTS assay: qHTS cell viability counter screen (AID 1963581); note: nearly all actives have a fitted effect of over 45% in size
How it was run: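 Following 5 h attachment, HCT-116 p53RE-bla cells took up compound for 16 h at 37 C; the reporter was read with B/G FRET substrate (2 h RT), and viability then via CellTiter-Glo ATP luminescence.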

[11] = p53 small molecule agonists, cell-based qHTS assay (AID 1963582; active = well fitted activation curve with a large enough effect in the signal ratio in the repeat runs, not every such curve was filed as active; the % refers to the signal ratio; note: potency is the fitted concentration of half-maximal effect)
How it was run: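 In this cell-based concentration-response screen, a p53 response element drives beta-lactamase; cells received DMSO-borne compounds after 5 h culture and were incubated a further 16 h before FRET substrate development.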

[12] = molecular target: 5-hydroxytryptamine receptor 2A (Homo sapiens) (UniProt P28223); test: 5-hydroxytryptamine receptor 2A (HTR2A) small molecule antagonists, cell-based qHTS assay (AID 1963586); note: nearly all actives have a fitted effect of over 45% in size; note: potency is the fitted concentration of half-maximal effect
Sequence of 5-hydroxytryptamine receptor 2A (Homo sapiens) (P28223 whole entry, looked up): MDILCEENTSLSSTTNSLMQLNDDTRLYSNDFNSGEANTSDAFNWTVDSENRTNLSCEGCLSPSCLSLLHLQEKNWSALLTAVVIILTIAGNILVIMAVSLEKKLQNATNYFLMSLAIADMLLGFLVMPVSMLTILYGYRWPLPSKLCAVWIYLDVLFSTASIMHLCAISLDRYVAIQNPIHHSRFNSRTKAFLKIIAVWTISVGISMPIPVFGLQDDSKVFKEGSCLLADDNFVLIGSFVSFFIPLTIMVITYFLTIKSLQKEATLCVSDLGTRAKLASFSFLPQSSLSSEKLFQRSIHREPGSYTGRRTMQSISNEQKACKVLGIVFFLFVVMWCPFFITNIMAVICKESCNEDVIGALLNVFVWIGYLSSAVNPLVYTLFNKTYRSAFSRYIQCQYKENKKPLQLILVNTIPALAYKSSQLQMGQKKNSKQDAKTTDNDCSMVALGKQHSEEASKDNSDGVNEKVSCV
How it was run: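 Antagonist-mode intracellular calcium assay: DOI (4 nM) added after 5 min compound pre-incubation at room temperature to dye-loaded HTR2A-CHO cells. Fluorescence followed for 3 min, sampled every second.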

[13] = molecular target: 5-hydroxytryptamine receptor 2A (Homo sapiens) (UniProt P28223); test: 5-hydroxytryptamine receptor 2A (HTR2A) small molecule agonists, cell-based qHTS assay (AID 1963587); note: nearly all actives have a fitted effect of over 30% in size
How it was run: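 CHO cells stably expressing human HTR2A, plated 18 h, loaded with calcium dye 1 h at 37 C. Agonist mode: compounds added and intracellular calcium fluorescence recorded kinetically for 2 min at 1 sec intervals.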

[14] = molecular target: Muscarinic acetylcholine receptor M1 (Homo sapiens) (UniProt P11229); test: Cholinergic receptor muscarinic 1 (CHRM1) small molecule antagonists, cell-based qHTS assay (AID 1963588); note: nearly all actives have a fitted effect of over 40% in size; note: potency is the fitted concentration of half-maximal effect
Sequence of Muscarinic acetylcholine receptor M1 (Homo sapiens) (P11229 whole entry, looked up): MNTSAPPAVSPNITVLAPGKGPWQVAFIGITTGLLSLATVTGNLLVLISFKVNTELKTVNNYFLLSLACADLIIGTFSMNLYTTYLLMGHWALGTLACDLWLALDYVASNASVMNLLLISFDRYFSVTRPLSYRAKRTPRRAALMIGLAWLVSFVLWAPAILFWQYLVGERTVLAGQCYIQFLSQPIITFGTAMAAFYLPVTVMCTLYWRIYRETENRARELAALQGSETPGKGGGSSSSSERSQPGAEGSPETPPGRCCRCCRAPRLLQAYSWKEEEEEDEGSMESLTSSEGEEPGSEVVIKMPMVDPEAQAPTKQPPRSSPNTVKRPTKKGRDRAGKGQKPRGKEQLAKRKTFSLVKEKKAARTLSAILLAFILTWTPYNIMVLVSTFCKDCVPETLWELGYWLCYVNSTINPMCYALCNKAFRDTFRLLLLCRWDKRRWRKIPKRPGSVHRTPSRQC
How it was run: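 CHRM1-CHO calcium-flux assay, antagonist mode. Cells were seeded 18 h, dye-loaded 1 h at 37 C and given compound for 5 min at RT, then acetylcholine was added at 50nM. FDSS fluorescence was read 3 min; 15 concentrations, three runs.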

[15] = molecular target: Beta-2 adrenergic receptor (Homo sapiens) (UniProt P07550); test: Adrenergic beta2 receptor (ADRB2) small molecule antagonists, cell-based qHTS assay (AID 1963592); note: series mostly up to about 92 µM; nearly all actives have a fitted effect of over 50% in size
Sequence of Beta-2 adrenergic receptor (Homo sapiens) (P07550 whole entry, looked up): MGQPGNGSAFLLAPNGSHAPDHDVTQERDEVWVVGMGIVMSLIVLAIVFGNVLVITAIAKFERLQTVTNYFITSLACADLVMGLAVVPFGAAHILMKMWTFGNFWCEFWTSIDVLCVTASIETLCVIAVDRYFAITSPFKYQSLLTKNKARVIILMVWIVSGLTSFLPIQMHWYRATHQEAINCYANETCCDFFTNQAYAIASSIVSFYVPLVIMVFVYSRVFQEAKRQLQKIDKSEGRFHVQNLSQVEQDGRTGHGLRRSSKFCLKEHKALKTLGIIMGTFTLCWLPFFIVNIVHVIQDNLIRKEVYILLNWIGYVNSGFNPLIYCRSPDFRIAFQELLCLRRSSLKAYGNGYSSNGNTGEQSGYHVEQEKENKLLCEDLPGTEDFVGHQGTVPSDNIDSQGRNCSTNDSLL
How it was run: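 Cells (CHO, stable ADRB2 overexpression) incubated 18-20hr at 37C; compounds added from DMSO; agonist mix (1nM isoproterenol, 100uM IBMX, 25uM Ro-20-1724) added; 0.5hr RT; d2-cAMP and anti-cAMP-cryptate added; 1hr RT; 665/615 nm read.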

[16] = molecular target: D(2) dopamine receptor (Homo sapiens) (UniProt P14416); test: Dopamine D2 receptor (DRD2) small molecule agonists, cell-based qHTS assay (AID 1963594); note: nearly all actives have a fitted effect of over 35% in size
Sequence of D(2) dopamine receptor (Homo sapiens) (P14416 whole entry, looked up): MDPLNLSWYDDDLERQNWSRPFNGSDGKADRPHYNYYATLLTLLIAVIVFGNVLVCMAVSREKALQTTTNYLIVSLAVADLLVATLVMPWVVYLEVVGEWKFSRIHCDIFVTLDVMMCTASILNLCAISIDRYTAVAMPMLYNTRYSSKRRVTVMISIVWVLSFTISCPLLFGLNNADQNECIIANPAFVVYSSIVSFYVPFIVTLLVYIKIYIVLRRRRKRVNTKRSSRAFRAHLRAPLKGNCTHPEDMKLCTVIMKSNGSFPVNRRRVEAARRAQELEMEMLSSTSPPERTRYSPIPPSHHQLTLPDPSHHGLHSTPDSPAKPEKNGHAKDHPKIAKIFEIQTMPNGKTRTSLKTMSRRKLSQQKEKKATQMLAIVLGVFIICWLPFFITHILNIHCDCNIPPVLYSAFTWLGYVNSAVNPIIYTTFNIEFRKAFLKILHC
How it was run: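 HEK293 cells stably expressing human DRD2, pre-treated with PDE inhibitor Ro20-1724 (0.1 mM final) and compound 10 min at room temperature, then stimulated with NKH477 (200nM […]) for 30 min. cAMP read by HTRF (665/620 nm).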

[17] = molecular target: D(2) dopamine receptor (Homo sapiens) (UniProt P14416); test: Dopamine D2 receptor (DRD2) small molecule antagonists, cell-based qHTS assay (AID 1963595; active = well fitted inhibition curve with a large enough effect in the signal ratio in the repeat runs, with a control signal flat; the % refers to the signal ratio)
How it was run: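 Antagonism was scored as restored cAMP in HEK293-DRD2 cells. These cells were stimulated with 200 nM NKH477 and 12 nM quinpirole for 30 min at room temperature, in the presence of 0.1 mM Ro20-1724.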

[18] = molecular target: Muscarinic acetylcholine receptor M1 (Homo sapiens) (UniProt P11229); test: Cholinergic receptor muscarinic 1 (CHRM1) small molecule agonists, cell-based qHTS assay (AID 1963589); note: nearly all actives have a fitted effect of over 35% in size
How it was run: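 Measures agonist-induced intracellular calcium rise. Stable human CHRM1 CHO line, 1 h dye load at 37 C, compounds from DMSO, kinetic fluorescence read.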

[19] = cAMP Responsive Elements (CRE) small molecule antagonists, cell-based qHTS assay (AID 1963591; active = well fitted inhibition curve with a large enough effect in the signal ratio in the repeat runs, not every such curve was filed as active; the % refers to the signal ratio)
How it was run: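 HEK293T cells carrying a CRE-driven beta-lactamase reporter receive compound and NKH477 (0.25 uM final) for 3 h. Fluorescence from LiveBLAzer B/G FRET substrate is read after 2 h at room temperature.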

[20] = cAMP Responsive Elements (CRE) small molecule agonists, cell-based qHTS assay (AID 1963590)
How it was run: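 A CRE-responsive beta-lactamase reporter in HEK 293T cells was used. Treatment ran 3 h at 37 C; detection used LiveBLAzer B/G FRET substrate for 2 h at room temperature.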

SMILES	Potency [1]	Potency [2]	Potency [3]	Potency [4]	Potency [5]	Potency [6]	Potency [7]	Potency [8]	Potency [9]	Potency [10]	Potency [11]	Potency [12]	Potency [13]	Potency [14]	Potency [15]	Potency [16]	Potency [17]	Potency [18]	Potency [19]	Potency [20]
Cc1c([N+](=O)[O-])cc2c(c1[N+](=O)[O-])C(C)(C)CC2(C)C	inactive	48.6 µM (active)	inactive	inactive	inactive	inactive	inactive	inactive	inactive	inactive	inactive	inactive	inactive	inactive	inactive	inactive	inactive			
CCC1COC(Cn2cncn2)(c2ccc(Cl)cc2Cl)O1 (centres undefined)	inactive	inactive	inactive	inactive	inactive	inactive	inactive	inactive	inactive	inactive	inactive	inactive	inactive	inactive		inactive	inactive	inactive		
C=C1C[C@@H]2[C@H](CC[C@]3(C)C(=O)CC[C@@H]23)[C@@]2(C)C=CC(=O)C=C12	inactive	29.8 µM (active)	inactive	inactive	inactive	inactive	inactive	inactive	inactive	inactive	inactive	inactive	inactive	inactive		inactive	inactive	inactive		
CN1CCc2cc(Cl)c(O)cc2[C@H]2c3ccccc3CC[C@@H]21	inactive	inactive	inactive	inactive	inactive	inactive	inactive	inactive	inactive	inactive	inactive	0.0326 µM (active)	inactive	inactive		inactive		inactive	inactive	
CCOC(=O)c1ncn2c1CN(C)C(=O)c1c(I)cccc1-2	inactive	inactive	inactive	inactive	inactive	inactive	inactive	inactive	inactive	inactive	inactive	inactive	inactive	inactive	inactive		inactive	inactive		inactive
COC(=O)C(c1ccccc1)C1CCCCN1 (centres undefined)	inactive	inactive	inactive	inactive	inactive	inactive	inactive	inactive	inactive	inactive	inactive	inactive		26.6 µM (active)	inactive	inactive	inactive	inactive	inactive	inactive
CCCC[P+](CC)(CCCC)CCCC (tested in a mixture with another compound)	inactive	inactive	inactive	inactive	inactive	inactive	inactive	inactive	inactive	inactive	inactive	inactive	inactive	inactive	inactive	inactive	inactive	inactive	inactive	
C[C@@H]1CC2=CC(=O)CC[C@@H]2[C@H]2CC[C@@]3(C)[C@@H](CC[C@]3(C)O)[C@@H]21	inactive	inactive	inactive	inactive	inactive	inactive	inactive	inactive	inactive	inactive	inactive	inactive	inactive	inactive	inactive		inactive	inactive		
CCOC(=O)NC(C)(C)Cc1ccc(Cl)cc1	inactive	inactive	inactive	inactive	inactive	inactive	inactive	inactive	inactive	inactive	inactive	inactive	inactive	inactive	inactive	inactive	inactive	inactive		inactive
BrCBr	inactive	inactive	inactive	inactive	inactive	inactive	inactive	inactive	inactive	inactive	inactive	inactive	inactive	inactive	inactive		inactive	inactive	inactive	inactive
COc1cc(Cl)c(OC)cc1Cl	inactive	inactive	inactive	inactive	inactive	inactive	inactive	inactive	inactive	inactive	inactive	inactive	inactive	inactive	inactive		inactive	inactive		
Cc1cc(Cl)ccc1O[C@H](C)C(=O)O	inactive	inactive	inactive	inactive	inactive	inactive	inactive	inactive	inactive	inactive	inactive	inactive	inactive	inactive	inactive	inactive	inactive	inactive	inactive	
COC(N)=O	inactive	inactive	inactive	inactive	inactive	inactive	inactive	inactive	inactive	inactive	inactive	inactive	inactive	inactive	inactive	inactive				
C[C@]12CC[C@H]3[C@@H](CCC4=CC(=O)CC[C@@H]43)[C@@H]1CC[C@@H]2OC(=O)CCc1ccccc1	inactive	inactive	inactive	inactive	inactive	inactive	inactive	inactive	inactive	inactive	inactive	inactive	inactive	2.31 µM (active)	inactive	inactive	inactive	inactive		inactive
COc1cc(C=O)cc2c1[C@H](COC(N)=O)[C@]1(OC(C)=O)ON2C[C@H]2[C@@H]1N2C(C)=O	9.69 µM (active)	inactive	inactive	inactive	inactive	inactive	inactive	inactive	inactive	inactive	3.63 µM (active)	inactive	inactive	inactive	inactive	inactive	inactive	inactive		inactive
